Compounds without any hit were thinned out: in the full panel of roughly 83,000, 20% have a hit.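 In brief: 96-well plates, 48 h treatment, single concentration, percent growth endpoint.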 A number with no mark means an inactive call. Activity calls are given as the source filed them. The calls were made as follows: active = growth percent below 10; inactive = the rest.
The compounds below were run on K-562 leukemia (assay: NCI-60 one-dose screen, 48 h (100 = growth as untreated, 0 = no growth, -100 = all killed)). Conditions: 10 µM unless noted.
For `COc1cc(-c2nc(-c3nc4cc(C(=O)c5ccccc5)ccc4[nH]3)cc3c2[nH]c2ccccc23)cc(OC)c1OC`, the growth was 80.3%. For `COc1cc(C2=NOC(c3cc(OC)c(OC)c(OC)c3)C2)ccc1OCCCCOc1cc2c(cc1OC)C(=O)N1CCC[C@H]1C=N2` (some centres undefined), the growth was 7.5% (active). In the case of `O=C(CCCCCCc1nc2ccc(Br)cc2[nH]1)NO`, the growth is reported as 6.07% (active). In the case of `CCCCOc1ncnc2nc[nH]c12`, the growth is reported as 95.4%. Work on `CC(C)=CCC[C@H](C)c1ccc(C)c2c1OCN(CCO)C2` yielded a growth of 77.7%. Work on `O=C(Nc1cccc(Cl)c1)Nc1cc(C(F)(F)F)ccc1Cl` yielded a growth of 16.4%. `CCCCC(CCc1ccccn1)C(=O)c1ccccc1` (centres undefined) showed a growth of 116%. Work on `Nc1cccc(S(=O)(=O)c2cccc(N)c2)c1` yielded a growth of 10.5%. For `O=C(Nc1ccc2ncnc(Nc3ccc(F)c(Cl)c3)c2c1)c1cccs1`, the growth was 49.9%. `O=[N+]([O-])c1ccccc1CN1CCCCC1` was tested, and the growth was 136%. `COc1cc2c(cc1OCCCOc1cc3c(cc1OC)C(=O)N1CCC[C@H]1C=N3)C=CC(C)(C)O2` showed a growth of 71.2%. With `CCCCCCCCCC1=NC(C)(C)CN1C(C)(C)CO` the growth was -25.3% (active). For `COCCn1c(Nc2ccc(C(=O)NO)cc2)nc2ccccc21`, the growth was 34.6%. `O=C(CSc1ccc(Cl)cc1)Nc1ccc(-c2nc3ccccc3s2)c(Cl)c1` was tested, and the growth was 34.3%. Compound `COc1cc(/C=C2\C(=O)Nc3ccc(N(C)C)cc32)cc(OC)c1OC` has a growth of 21.8%. `CC(C)(C)NC(=O)C(OC(=O)C1CCc2cc(F)ccc2O1)c1ccccc1Cl` (centres undefined) was tested, and the growth was 103%. Work on `CSCCC1NC(=O)C(C(C)=Nc2ccccc2)=C1O` (centres undefined) yielded a growth of 124%. Compound `CC1(C)C2CCC(O)(C(=O)O)C1C2` (centres undefined) has a growth of 108%. Work on `COc1ccc(CCN2COc3c([C@@H](C)CCC=C(C)C)ccc(C)c3C2)cc1OC` yielded a growth of 13.1%. In the case of `COc1ccc(C(=O)C(CN(C)C)c2ccccc2)cc1` (centres undefined), the growth is reported as 12.6%. Work on `Oc1ccc(CCCCCCc2ccc(O)cc2)cc1` yielded a growth of 102%. `c1ccc(C2=Nc3ccccc3SC2)cc1` was tested, and the growth was 124%. With `O=C(O)c1cn(-c2ccccc2)nc1-c1ccc(O)cc1` the growth was 100%. In the case of `COc1cc(/C=C/C(=O)c2c(C)nc3ccccc3c2C)ccc1OCCCOc1cc2c(cc1OC)C(=O)N1CCC[C@H]1C=N2`, the growth is reported as -10.8% (active). Work on `COc1ccc(Br)c2ccccc12` yielded a growth of 94.3%. `CC(=O)c1cccc(Nc2ncnc3ccc(NC(=O)c4ccco4)cc23)c1` gave a growth of 86.9%. With `CCN(CC)c1ccc(C(=N)c2ccc(N(C)C)cc2)cc1` the growth was 4.01% (active). With `CCCCCCCCCCCCCCCCCC1=NC(C)(C)CN1C(C)(C)CO` the growth was -56.6% (active). In the case of `COC(=O)c1ccc(NC(N)=NCCC(C)(C)c2ccc(C(F)(F)F)cc2)nc1`, the growth is reported as 1.24% (active). Work on `CCCCCCCCCCCC1=NC(C)(C)CN1C(C)(C)CO` yielded a growth of 57.6%. With `CO[C@@]12[C@@H]3NC3CN1C1=C(C(=O)C(N)=C(C)C1=O)[C@@H]2COC(N)=O` (some centres undefined) the growth was 28.7%. Work on `Cc1cc(NC(=O)c2ccc(N)cc2)ccc1N=Nc1ccc2cc(S(=O)(=O)O)cc(S(=O)(=O)O)c2c1` yielded a growth of 110%. With `CCCCCCCCCCCCCCCC1=NCC[N+]1(CCO)CCO` the growth was 1.44% (active). Compound `CC1CN(CCCOC(=O)Nc2ccc(Cl)cc2)CCN1C(C)(C)C` (centres undefined) has a growth of 90.8%. Work on `O=c1c2sc3ccccc3c2nnn1-c1ccc(F)c(Cl)c1` yielded a growth of 49.7%. In the case of `Clc1ccccc1Nc1nnc(-c2ccncc2)s1`, the growth is reported as 101%. With `COc1cc2c(cc1I)-c1c(cc(OC)c(OC)c1OC)CC[C@@H]2NC(C)=O` the growth was 9.91% (active). `COC(=O)c1cc(Cl)cc([N+](=O)[O-])c1O` was tested, and the growth was 68.9%. With `CCN(CC)c1ccc2nc3c4ccccc4c(=O)cc-3n(-c3ccccc3)c2c1` the growth was 6.09% (active).

Source: PubChem BioAssay (NCI)
